Reference: PubChem BioAssay (NCI)
About 83,000 compounds went through this panel and 20% of them were active in at least one assay; those are over-represented in the sample as a whole.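 Cell lines were cultured in 96-well plates, exposed to a single compound concentration, and assessed for percent growth 48 hours later.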 Values without a mark were called inactive. The source made the active and inactive calls. The calls were made as follows: active = growth percent below 10; inactive = the rest.

Assays:
Assay in all cases: NCI-60 one-dose screen, 48 h (100 = growth as untreated, 0 = no growth, -100 = all killed)
HCT-15 colon = settings: 10 µM unless noted
HT29 colon = settings: 10 µM unless noted
SNB-75 CNS = settings: 10 µM unless noted
SNB-19 CNS = settings: 10 µM unless noted
U251 CNS = settings: 10 µM unless noted
PC-3 prostate = settings: 10 µM unless noted
SK-MEL-5 melanoma = settings: 10 µM unless noted
UACC-62 melanoma = settings: 10 µM unless noted
LOX IMVI melanoma = settings: 10 µM
SK-MEL-28 melanoma = settings: 10 µM unless noted

| Compound | growth (HCT-15 colon) | growth (HT29 colon) | growth (SNB-75 CNS) | growth (SNB-19 CNS) | growth (U251 CNS) | growth (PC-3 prostate) | growth (SK-MEL-5 melanoma) | growth (UACC-62 melanoma) | growth (LOX IMVI melanoma) | growth (SK-MEL-28 melanoma) |
| --- | --- | --- | --- | --- | --- | --- | --- | --- | --- | --- |
| Cc1ccc(C2CC(c3ccc(S(=O)(=O)NCCNc4nc(Nc5ccc(F)cc5)nc(N(C)C)n4)cc3)=Nc3c(N)nc(N)nc3N2)cc1 (stereo not given) | 29.1% | -14.3% (active) | 77.7% | 60.4% | 47.3% | 33.5% | 29.1% | 63.7% | 6.81% (active) | 59.8% |
| CCCCn1c(O)c(N=Nc2nc(-c3cc4ccccc4oc3=O)cs2)c2cc(Br)ccc21 | 102% | 112% | 102% | 95.3% | 101% | 97.4% | 98.3% | 93.5% | 94.7% | 104% |
| Cc1ccc(C(=O)NN2C(=O)/C(=C/C=C/c3ccc([N+](=O)[O-])o3)SC2=S)cc1 | -66.1% (active) | -74.3% (active) | -85% (active) | -100% (active) | -98.9% (active) | -15.1% (active) | -100% (active) | -92.4% (active) | -90.9% (active) | -94.3% (active) |
| COc1ccc(CCC2c3c(cc4c(c3OC)OCO4)CCN2C)cc1 (stereo not given) | -16.4% (active) | -45.6% (active) | 2.42% (active) | -2.75% (active) | -90.4% (active) | 3.75% (active) | -98.9% (active) | -95.7% (active) | -100% (active) | -98.3% (active) |
| Cc1ccc(-c2nc(C#N)c(S(=O)(=O)N3CCN(S(=O)(=O)c4ccccc4)CC3)o2)cc1 | -85.8% (active) | -56% (active) | 103% | 74.9% | 24.3% | 52.3% | 0.485% (active) | 18.5% | -92.2% (active) | 18.9% |
| COC(=O)/C=C/c1cccc2c1C(=O)NC(C)(c1cc3cc4ccccc4cc3oc1=O)N2 (stereo not given) | 54.6% | 32.9% | 61.8% | 49.7% | 43.8% | 38.9% | 79.5% | 49.2% | 6.32% (active) | 58% |
| COc1cc2c3c(n(CCCN4CCC[C@@H]4CO)c(=O)c2cc1OC)-c1cc2c(cc1C3=O)OCO2 | -90.9% (active) | -95.2% (active) | -83.4% (active) | -90.1% (active) | -95.1% (active) | -17.8% (active) | -90.8% (active) | 11.7% | -98.7% (active) | -92.1% (active) |
| Cc1ccc(/C=C/c2n(Cc3ccc4ccccc4c3)c3ccccc3[n+]2Cc2ccc3ccccc3c2)cc1 | -86.2% (active) | -50.4% (active) | -88.3% (active) | -58.5% (active) | -42.1% (active) | -88.3% (active) | -100% (active) | -63.6% (active) | -87.9% (active) | -92.3% (active) |
| Cc1ccc(C2=NN(c3nc(-c4cc5ccccc5oc4=O)cs3)C(c3ccc(C)cc3)C2)cc1 (stereo not given) | 91.7% | 124% | 96.2% | 94.7% | 99.9% | 99.9% | 101% | 91.2% | 91.2% | 123% |
| Cn1cc(-c2cc(N)n3nc(-c4cn(C)c5ccccc45)cc3n2)c2cc(Br)ccc21 | -79.1% (active) | -65.1% (active) | -35.7% (active) | 7.16% (active) | -72% (active) | -34% (active) | -63.5% (active) | -59.7% (active) | -85.3% (active) | -86.4% (active) |
| CCN(CC)c1ccc(/C=N/Nc2nc(-c3ccc(C)cc3)cs2)c(O)c1 | 67.2% | 83.5% | 92.1% | 89.6% | 90% | 70.5% | 79.7% | 80.6% | 88.2% | 95% |
| COC(=O)C[C@](O)(CCCC(C)(C)O)C(=O)O[C@H]1C(OC)=C[C@@]23CCCN2CCc2cc4c(cc2[C@@H]13)OCO4 | 0.83% (active) | -48.3% (active) | -48.9% (active) | -26.8% (active) | -23.4% (active) | -15.1% (active) | -71.9% (active) | -18.5% (active) | -82.4% (active) | -35.4% (active) |
| C#CCOc1cc(N(CC)CC)ccc1C(C(=O)NC(C)(C)C)N(C(=O)C1CCc2cc(F)ccc2O1)c1cc(C)cc(C)c1 (stereo not given) | 31.9% | 40.4% | 45.7% | 38.3% | 19.5% | 13.2% | 44.7% | 33.8% | 32.5% | 62.9% |
| COc1ccc(C2CC(c3ccc(S(=O)(=O)NCCNc4nc(Nc5ccc(F)cc5)nc(N(C)C)n4)cc3)=Nc3c(N)nc(N)nc3N2)cc1 (stereo not given) | 82.7% | 63.4% | 92.7% | 76.3% | 64.5% | 53.7% | 71.7% | 81.6% | 65.1% | 85.5% |
| C#CCOc1cc(N(CC)CC)ccc1C(C(=O)NC(C)(C)C)N(C(=O)C1CCc2cc(F)ccc2O1)c1ccccc1Br (stereo not given) | 50.2% | 51.1% | 97.5% | 56.5% | 48.6% | 27.3% | 56.8% | 40.8% | 31.7% | 64.8% |
| Cn1cc(-c2cc3nc(-c4c[nH]c5ccc(Cl)cc45)cc(N)n3n2)c2ccccc21 | -86.2% (active) | -80.7% (active) | -67.5% (active) | -72.3% (active) | -83% (active) | -80.9% (active) | -84.8% (active) | -70.9% (active) | -80.7% (active) | -97.4% (active) |
| O=[N+]([O-])c1ccc(/C=C/c2nc3ccccc3n3c(=S)[nH]nc23)cc1 | 82.1% | 93.4% | 102% | 78.4% | 76.2% | 65.8% | 61.8% | 63.3% | 91.3% | 82.7% |
| CC1(C)CC[C@]2(C(=O)O)CC[C@]3(C)C(=CCC4[C@@]5(C)C[C@@H](O)[C@@H]6OC(c7ccco7)OC[C@@]6(C)C5CC[C@]43C)C2C1 (stereo not given in full) | 20.7% | 21.3% | 72.2% | 28.4% | 16.8% | 20.8% | -33.2% (active) | -7.05% (active) | 22.9% | 24.9% |
| O=c1oc2ccccc2cc1-c1csc(N=Nc2c(O)[nH]c3ccc(Cl)cc23)n1 | 98.8% | 107% | 98.1% | 89.7% | 101% | 108% | 98.7% | 92% | 100% | 109% |
| CCOC(=O)/C=C/c1cccc2c1C(=O)NC(C)(c1cc3cc(Br)ccc3oc1=O)N2 (stereo not given) | 26.4% | 43.5% | 38.3% | 48.7% | 47.1% | 25.4% | 48.2% | 31.4% | 44.3% | 58.1% |
| COc1ccc(NC(=O)[C@@H](N)Cc2ccccc2)cc1C(=O)Nc1cccc(C2CC(=O)c3c(cc(OC)c(OC)c3OC)O2)c1 (stereo not given in full) | 37.7% | 73.4% | 108% | 79% | 60.2% | 38.8% | 46.5% | 49.7% | 25.1% | 73.2% |
| COc1ccc(/C=C/c2n(Cc3ccc4ccccc4c3)c3ccccc3[n+]2Cc2ccc3ccccc3c2)cc1 | -76.9% (active) | -97.1% (active) | -95.7% (active) | -94.6% (active) | -94.3% (active) | -25.1% (active) | -97.6% (active) | -90.5% (active) | -80.4% (active) | -89% (active) |
| O=C(c1ccccc1)C(c1c[nH]c2ccccc12)c1c[nH]c2ccccc12 | 13% | 22.9% | 72.4% | 91.7% | 59.9% | 38.6% | 92.5% | 60.4% | -48.4% (active) | 76.9% |
| O=C(CCN1C(=O)/C(=C/c2ccc(F)cc2)SC1=S)N1CCOCC1 | 55.3% | 78.7% | 98.3% | 87.6% | 89.1% | 106% | 83.2% | 47.6% | 40.2% | 72.9% |
| CN(C)c1nc(NCCNS(=O)(=O)c2ccc(C(=O)/C=C/c3ccc(C(F)(F)F)cc3)cc2)nc(Nc2ccc(F)cc2)n1 | -92.5% (active) | -94% (active) | 54.6% | 25.2% | -99.2% (active) | -33.5% (active) | 16.2% | -5.71% (active) | -100% (active) | -80% (active) |
| COc1cccc(-c2nc(Nc3ccc(S(N)(=O)=O)cc3)c3ccccc3n2)c1 | 5.48% (active) | 13.8% | 61.1% | 50.4% | 40.3% | 29.3% | 25.6% | 37.5% | 24.8% | 47.3% |
